# Experimental data as given in publication PMC7862700, “An all-to-all approach to the identification of sequence-specific readers for epigenetic DNA modifications on cytosine”.
# Key:
# Assay in all cases: DAPPL (digital affinity profiling via proximity ligation, sequencing); 10 mM Tris-HCl pH 7.5, 50 mM NaCl, 1 mM DTT, 4% glycerol, room temperature, 30 min; GST-TFs on glutathione beads, 16-mer random dsDNA library, 0.1% formaldehyde crosslink after washing; high values mean tight binding
# Settings in all cases: protein: recombinant; tags: N-terminal GST; dsDNA, one strand shown
# ELK1 = molecular target: T1, ELK1 (Homo sapiens, UniProt P19419 1-428)
# T1 sequence: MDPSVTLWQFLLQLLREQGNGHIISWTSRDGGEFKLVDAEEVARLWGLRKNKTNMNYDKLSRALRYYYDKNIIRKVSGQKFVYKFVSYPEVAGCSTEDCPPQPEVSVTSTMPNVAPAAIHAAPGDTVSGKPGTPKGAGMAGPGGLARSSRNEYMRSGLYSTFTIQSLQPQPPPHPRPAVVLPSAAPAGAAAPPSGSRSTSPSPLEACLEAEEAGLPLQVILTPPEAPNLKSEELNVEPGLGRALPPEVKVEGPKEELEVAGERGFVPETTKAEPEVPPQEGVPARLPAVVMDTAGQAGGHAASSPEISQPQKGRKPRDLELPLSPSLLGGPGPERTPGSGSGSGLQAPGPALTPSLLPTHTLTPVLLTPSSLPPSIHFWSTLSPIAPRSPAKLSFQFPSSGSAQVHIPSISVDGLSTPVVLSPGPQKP
# How it was run: (§1)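 Binding signal is each hexamer's read frequency for a factor divided by its frequency in the tag-only sample. The factors were GST-fused human transcription factors from yeast, captured on glutathione beads, DNA-barcoded and pooled with that sample. Pools were incubated with 200 nmole of a random double-stranded 16-mer DNA library in Tris/NaCl/DTT/glycerol buffer at room temperature for 30 min, then washed, crosslinked with 0.1% formaldehyde, proximity-ligated with BsaI/T4 ligase (1 h, 37 °C), PCR-amplified and sequenced on an Illumina NextSeq500.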
# ERG = molecular target: T2, ERG (Homo sapiens, UniProt P11308 1-479)
# T2 sequence: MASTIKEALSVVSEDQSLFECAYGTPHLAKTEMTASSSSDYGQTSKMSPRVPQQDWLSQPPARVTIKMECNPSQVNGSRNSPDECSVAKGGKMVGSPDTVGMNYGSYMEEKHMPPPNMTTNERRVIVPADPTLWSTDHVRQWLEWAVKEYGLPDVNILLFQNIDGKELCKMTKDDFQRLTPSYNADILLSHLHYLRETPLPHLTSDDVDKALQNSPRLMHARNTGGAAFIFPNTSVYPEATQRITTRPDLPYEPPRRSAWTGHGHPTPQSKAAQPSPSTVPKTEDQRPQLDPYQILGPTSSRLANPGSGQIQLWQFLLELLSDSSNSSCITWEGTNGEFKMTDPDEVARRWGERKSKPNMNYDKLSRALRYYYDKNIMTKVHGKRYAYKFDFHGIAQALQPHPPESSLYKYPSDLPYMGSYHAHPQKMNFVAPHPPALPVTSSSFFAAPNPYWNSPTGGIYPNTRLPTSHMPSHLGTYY
# How it was run: as §1
# ELF1 = ELF1 (Homo sapiens, UniProt P32519 1-619)
# How it was run: as §1
# SPIB = SPIB (Homo sapiens, UniProt Q01892 1-262)
# How it was run: as §1
# FEV = molecular target: T3, FEV (Homo sapiens, UniProt Q99581 1-238)
# T3 sequence: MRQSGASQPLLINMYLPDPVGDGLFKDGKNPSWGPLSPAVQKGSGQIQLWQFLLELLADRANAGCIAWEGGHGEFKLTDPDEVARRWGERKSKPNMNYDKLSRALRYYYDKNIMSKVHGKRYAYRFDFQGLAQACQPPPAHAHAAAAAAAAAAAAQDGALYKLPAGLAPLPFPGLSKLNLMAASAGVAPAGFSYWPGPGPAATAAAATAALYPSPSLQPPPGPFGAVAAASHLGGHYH
# How it was run: as §1
# SPIC = molecular target: T4, SPIC (Homo sapiens, UniProt Q8N5J4 1-248)
# T4 sequence: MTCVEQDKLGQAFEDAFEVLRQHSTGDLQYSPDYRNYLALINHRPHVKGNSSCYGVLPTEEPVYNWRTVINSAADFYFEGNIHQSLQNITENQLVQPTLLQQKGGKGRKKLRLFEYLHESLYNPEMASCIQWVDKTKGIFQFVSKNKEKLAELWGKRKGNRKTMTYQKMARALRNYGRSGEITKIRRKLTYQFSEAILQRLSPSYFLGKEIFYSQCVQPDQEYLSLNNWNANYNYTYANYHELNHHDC
# How it was run: as §1
# ELF4 = ELF4 (Homo sapiens, UniProt Q99607 1-663)
# How it was run: as §1
# ETV2 = molecular target: T5, ETV2 (Homo sapiens, UniProt O00321 1-342)
# T5 sequence: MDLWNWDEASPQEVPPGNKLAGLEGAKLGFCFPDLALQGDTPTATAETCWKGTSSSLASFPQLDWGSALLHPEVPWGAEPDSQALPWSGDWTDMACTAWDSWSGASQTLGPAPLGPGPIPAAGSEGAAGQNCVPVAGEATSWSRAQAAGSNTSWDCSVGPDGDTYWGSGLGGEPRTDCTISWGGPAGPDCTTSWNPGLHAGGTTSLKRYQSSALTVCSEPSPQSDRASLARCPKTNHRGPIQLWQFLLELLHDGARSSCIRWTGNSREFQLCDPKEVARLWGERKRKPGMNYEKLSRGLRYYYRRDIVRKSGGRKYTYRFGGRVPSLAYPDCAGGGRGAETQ
# How it was run: as §1
# CRX = CRX (Homo sapiens, UniProt O43186 1-299)
# How it was run: as §1
# ETV3L = molecular target: T6, ETV3L (Homo sapiens, UniProt Q6ZN32 1-361)
# T6 sequence: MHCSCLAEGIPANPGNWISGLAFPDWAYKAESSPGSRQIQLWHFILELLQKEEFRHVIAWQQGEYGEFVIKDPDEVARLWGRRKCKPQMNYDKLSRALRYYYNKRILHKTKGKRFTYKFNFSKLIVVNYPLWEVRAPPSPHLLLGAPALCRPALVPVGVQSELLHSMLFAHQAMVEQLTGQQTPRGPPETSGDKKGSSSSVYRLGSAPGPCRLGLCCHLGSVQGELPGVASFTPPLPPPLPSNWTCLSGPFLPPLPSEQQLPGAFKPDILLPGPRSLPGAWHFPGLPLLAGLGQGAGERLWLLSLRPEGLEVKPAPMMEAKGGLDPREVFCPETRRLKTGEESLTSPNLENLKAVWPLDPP
# How it was run: as §1
# ETV7 = molecular target: T7, ETV7 (Homo sapiens, UniProt Q9Y603 1-341)
# T7 sequence: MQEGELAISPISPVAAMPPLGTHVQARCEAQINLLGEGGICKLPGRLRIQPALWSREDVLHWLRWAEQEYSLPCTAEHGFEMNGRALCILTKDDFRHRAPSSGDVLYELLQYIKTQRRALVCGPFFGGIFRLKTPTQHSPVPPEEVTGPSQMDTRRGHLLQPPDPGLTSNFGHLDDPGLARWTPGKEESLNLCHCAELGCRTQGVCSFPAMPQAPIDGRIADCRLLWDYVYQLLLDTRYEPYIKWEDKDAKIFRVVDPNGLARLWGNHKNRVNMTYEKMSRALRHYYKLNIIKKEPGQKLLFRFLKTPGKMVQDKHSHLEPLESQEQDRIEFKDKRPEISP
# How it was run: as §1
# ETV3 = molecular target: T8, ETV3 (Homo sapiens, UniProt P41162-2 1-143)
# T8 sequence: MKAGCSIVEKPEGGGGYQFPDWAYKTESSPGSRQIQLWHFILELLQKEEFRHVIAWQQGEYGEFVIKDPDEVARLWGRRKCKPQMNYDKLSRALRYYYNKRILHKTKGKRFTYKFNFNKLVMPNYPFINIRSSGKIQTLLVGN
# How it was run: as §1
# ELK4 = molecular target: T9, ELK4 (Homo sapiens, UniProt P28324-2 1-405)
# T9 sequence: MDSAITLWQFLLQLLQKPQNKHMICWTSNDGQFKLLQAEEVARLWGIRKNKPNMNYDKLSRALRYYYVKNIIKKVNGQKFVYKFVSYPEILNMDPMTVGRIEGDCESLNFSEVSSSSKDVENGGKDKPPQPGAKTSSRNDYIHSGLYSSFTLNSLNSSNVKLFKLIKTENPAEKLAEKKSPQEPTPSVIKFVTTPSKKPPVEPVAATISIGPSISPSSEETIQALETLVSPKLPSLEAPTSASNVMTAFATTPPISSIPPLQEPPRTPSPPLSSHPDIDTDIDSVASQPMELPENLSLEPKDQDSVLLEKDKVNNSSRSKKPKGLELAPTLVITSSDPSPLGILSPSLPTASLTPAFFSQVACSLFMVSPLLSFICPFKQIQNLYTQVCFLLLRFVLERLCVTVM
# How it was run: as §1
# ELF4, sequence (Q99607 whole entry): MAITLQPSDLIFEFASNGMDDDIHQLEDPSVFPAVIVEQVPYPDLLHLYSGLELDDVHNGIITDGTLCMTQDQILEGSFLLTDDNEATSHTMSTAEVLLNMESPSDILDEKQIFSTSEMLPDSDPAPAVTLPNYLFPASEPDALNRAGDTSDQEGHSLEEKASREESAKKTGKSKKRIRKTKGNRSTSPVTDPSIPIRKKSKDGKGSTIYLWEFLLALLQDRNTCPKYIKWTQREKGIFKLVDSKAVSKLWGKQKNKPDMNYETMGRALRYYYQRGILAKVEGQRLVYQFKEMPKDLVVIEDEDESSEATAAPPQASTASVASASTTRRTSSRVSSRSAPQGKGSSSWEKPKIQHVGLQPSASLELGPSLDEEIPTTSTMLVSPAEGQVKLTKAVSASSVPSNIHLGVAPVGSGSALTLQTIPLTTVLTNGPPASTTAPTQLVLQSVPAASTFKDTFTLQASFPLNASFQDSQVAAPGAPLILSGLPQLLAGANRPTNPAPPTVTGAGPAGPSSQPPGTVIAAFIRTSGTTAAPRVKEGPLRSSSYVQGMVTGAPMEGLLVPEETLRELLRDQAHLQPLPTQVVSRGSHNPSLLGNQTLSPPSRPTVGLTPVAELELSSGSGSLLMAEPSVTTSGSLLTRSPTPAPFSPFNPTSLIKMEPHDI
# CRX, sequence (O43186 whole entry): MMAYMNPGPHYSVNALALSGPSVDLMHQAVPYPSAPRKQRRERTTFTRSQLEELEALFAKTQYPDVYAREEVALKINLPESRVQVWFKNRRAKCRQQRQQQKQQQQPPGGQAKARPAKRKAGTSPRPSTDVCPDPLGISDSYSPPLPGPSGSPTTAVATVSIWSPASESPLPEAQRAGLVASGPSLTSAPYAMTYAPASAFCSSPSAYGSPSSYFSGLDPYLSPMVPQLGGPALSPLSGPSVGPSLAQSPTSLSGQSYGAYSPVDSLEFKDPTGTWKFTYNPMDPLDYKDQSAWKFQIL
# SPIB, sequence (Q01892 whole entry): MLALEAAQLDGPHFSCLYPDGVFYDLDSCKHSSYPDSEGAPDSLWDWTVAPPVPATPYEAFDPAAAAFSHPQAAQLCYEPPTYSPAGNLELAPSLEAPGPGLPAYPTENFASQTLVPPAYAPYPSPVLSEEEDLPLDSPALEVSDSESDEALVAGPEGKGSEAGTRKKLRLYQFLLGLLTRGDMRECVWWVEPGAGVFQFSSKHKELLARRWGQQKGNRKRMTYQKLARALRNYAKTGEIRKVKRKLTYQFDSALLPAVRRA
# ELF1, sequence (P32519 whole entry): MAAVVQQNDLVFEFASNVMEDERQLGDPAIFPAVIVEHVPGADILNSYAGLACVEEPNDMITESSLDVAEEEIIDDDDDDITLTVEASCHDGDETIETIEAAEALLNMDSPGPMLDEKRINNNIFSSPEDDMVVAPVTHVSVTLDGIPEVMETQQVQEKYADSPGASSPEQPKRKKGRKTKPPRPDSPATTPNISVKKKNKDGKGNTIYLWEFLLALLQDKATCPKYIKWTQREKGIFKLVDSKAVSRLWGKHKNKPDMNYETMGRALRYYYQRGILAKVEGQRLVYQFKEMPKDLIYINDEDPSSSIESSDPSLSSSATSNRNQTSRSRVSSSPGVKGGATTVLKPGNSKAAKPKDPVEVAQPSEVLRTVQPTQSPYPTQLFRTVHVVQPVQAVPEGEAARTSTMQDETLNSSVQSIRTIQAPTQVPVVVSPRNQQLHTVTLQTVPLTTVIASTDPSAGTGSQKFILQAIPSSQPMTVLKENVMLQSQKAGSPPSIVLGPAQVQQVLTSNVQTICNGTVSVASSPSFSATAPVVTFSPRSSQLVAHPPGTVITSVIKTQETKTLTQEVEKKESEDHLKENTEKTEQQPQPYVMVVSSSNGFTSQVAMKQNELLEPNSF
sequence,measurement,setting,value
TAGGCA,binding signal,ELK1,"1.03 fold enrichment (6-mer frequency, TF over GST control)"
same,binding signal,ERG,"1.06 fold enrichment (6-mer frequency, TF over GST control)"
same,binding signal,ELF1,"1.02 fold enrichment (6-mer frequency, TF over GST control)"
same,binding signal,SPIB,"1.02 fold enrichment (6-mer frequency, TF over GST control)"
same,binding signal,FEV,"1.05 fold enrichment (6-mer frequency, TF over GST control)"
same,binding signal,SPIC,"1.11 fold enrichment (6-mer frequency, TF over GST control)"
same,binding signal,ELF4,"1.01 fold enrichment (6-mer frequency, TF over GST control)"
same,binding signal,ETV2,"1.19 fold enrichment (6-mer frequency, TF over GST control)"
same,binding signal,CRX,"1.08 fold enrichment (6-mer frequency, TF over GST control)"
same,binding signal,ETV3L,"1.02 fold enrichment (6-mer frequency, TF over GST control)"
same,binding signal,ETV7,"1.06 fold enrichment (6-mer frequency, TF over GST control)"
same,binding signal,ETV3,"1.01 fold enrichment (6-mer frequency, TF over GST control)"
GATAGT,binding signal,SPIC,"1.01 fold enrichment (6-mer frequency, TF over GST control)"
GTTGGC,binding signal,SPIC,"1.09 fold enrichment (6-mer frequency, TF over GST control)"
AGGGCC,binding signal,SPIC,"1.02 fold enrichment (6-mer frequency, TF over GST control)"
same,binding signal,ELK4,"1.1 fold enrichment (6-mer frequency, TF over GST control)"
